# High-throughput results: PubChem, National Center for Advancing Translational Sciences (NCATS)
# Tb PFK inh-1 = qHTS Assay to Find Inhibitors of T. brucei phosphofructokinase; AID 485367, 2010; Potency, µM (top dose mostly 57.5 µM), without a hit: at the highest dose activity, negative = inhibition, most hits filed as inhibitors; T. brucei PFK, ADP-Glo luminescence; ATP-dependent 6-phosphofructokinase (Trypanosoma brucei brucei), O15648; 330,000 tested, 0.17% active;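 note: potency is the fitted concentration of half-maximal effect; 0% = uninhibited 1x PFK enzyme wells and -100% = no-enzyme wells; nearly all actives have a fitted effect of over 60% in size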
#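 PFK 1.25 nM, F6P 0.5 mM, ATP 0.1 mM, 0.1 M TEA pH 8.0, 5 mM MgCl2, 0.01% Tween20, 0.1% BSA; 45 min RT. ADP-Glo readout. qHTS titration up to 57 uM; curves fitted, compounds curve-classed.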
# Pin1 inhibitor = qHTS Assay to Find Inhibitors of Pin1; AID 504891, 2011; Pin1 FP peptide displacement, HiFluor488, 10 min; Potency, µM (series often up to 115 µM), for inactives: at the highest dose activity, negative = inhibition, most hits filed as inhibitors; Peptidyl-prolyl cis-trans isomerase NIMA-interacting 1 (Homo sapiens), Q13526; 390,000 tested, 0.009% active; active = well fitted inhibition curve with a large enough effect in the polarisation, with a control signal flat, not every such curve was filed as active; inconclusive = small, poorly fitted or top-dose-only effect, or effect the other way, or a change in a side signal; inactive = no such curve, though single readings can be large or run the other way; the % refers to the polarisation; note: potency is the fitted concentration of half-maximal effect; % is set by controls: 0 for no effect and ±100 for the full control effect
# PI4K2A inh = qHTS for small molecular inhibitors of PI4K2A. Phosphatidylinositol 4-kinase type 2-alpha (Homo sapiens), Q9BTU6. activity change, negative = inhibition, % at 76.9 µM. purified PI4K2A, ADP-Glo luminescence, 1 h; hits give low values. AID 1346378, 2018. 420,000 tested, 0.13% active; in the data active = activity change below about -50%; inconclusive = mostly about -30% to -49%;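 note: -100% = wells without enzyme as full effect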
# Target sequence (Q9BTU6 whole entry, looked up): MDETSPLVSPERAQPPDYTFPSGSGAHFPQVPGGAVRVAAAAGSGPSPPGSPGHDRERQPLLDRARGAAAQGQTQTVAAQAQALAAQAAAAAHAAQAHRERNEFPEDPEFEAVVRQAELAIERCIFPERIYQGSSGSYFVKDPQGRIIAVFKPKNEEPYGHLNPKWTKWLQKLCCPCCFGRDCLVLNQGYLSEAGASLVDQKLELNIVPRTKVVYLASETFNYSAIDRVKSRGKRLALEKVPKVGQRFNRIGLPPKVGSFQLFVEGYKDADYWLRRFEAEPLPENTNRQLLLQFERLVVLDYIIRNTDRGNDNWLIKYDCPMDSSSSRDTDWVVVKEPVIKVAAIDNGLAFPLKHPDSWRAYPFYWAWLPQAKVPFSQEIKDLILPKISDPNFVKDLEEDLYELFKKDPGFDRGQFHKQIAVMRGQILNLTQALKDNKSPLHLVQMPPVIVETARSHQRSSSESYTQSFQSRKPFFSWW
#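 ADP-Glo luminescence measured ADP generated by PI4K2A enzyme (4 ug/mL before mixing) with 1.2 mM PI substrate (pre-mix) and 300 microM ATP (pre-mix). Tris pH7.5 buffer with MgCl2, Triton X-100; 1 h reaction at ambient temperature.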
# PGK inhibitor = qHTS Assay to Find Inhibitors of Phosphoglycerate Kinase; PGK/GAPDH coupled, Kinase-Glo luminescence, 60 min; Potency, µM (top dose mostly 57.5 µM), for inactives: top-dose activity change, negative = inhibition, usual class: inhibitors; 380,000 tested, 0.043% active; AID 602233, 2012; note: potency is the fitted concentration of half-maximal effect; % is set by controls: 0 for no effect and ±100 for the full control effect; nearly all actives have a fitted effect of over 60% in size
#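 Luminescent ATP detection (Kinase-Glo Plus) follows a 60-minute room-temperature incubation, with wells lacking PGK as controls. Buffer: 100 mM TEA (pH 7.6), 5 mM MgCl2, 0.01% Tween-20. Coupling enzyme GAPDH (100 nM final) supplies unstable 1,3-BPG in-well.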
# PI5P4Ka inh = qHTS for Inhibitors of phosphatidylinositol 5-phosphate 4-kinase (PI5P4K); Phosphatidylinositol 5-phosphate 4-kinase type-2 alpha (Homo sapiens), P48426; PI5P4Kalpha enzyme, ADP-Glo luminescence, 60 min; hits give low values; max response, %; 330,000 tested, 1.2% active; active = max response of -50% or lower; inconclusive = between -30% and -50%; inactive = -30% or higher; note: value at the top dose of about 77 µM; % is set by controls: 0 for no effect and ±100 for the full control effect
#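 Human PI5P4Kalpha with substrate in 0.038 M HEPES pH 7.4, 0.28 mM EGTA, 0.1% CHAPS, 5% DMSO; reaction started with 5 microM ATP (final), 60 min at room temperature. ADP formed read by ADP-Glo luminescence.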
# TbPFK ATP = Tb PFK orthogonal confirmatory assay using ATP depletion (Kinase-Glo Plus) as an alternative measure of Tb PFK activity: Hit Validation. shares compounds with Tb PFK inh-1. Tb PFK enzyme, ATP depletion, Kinase-Glo Plus luminescence. Potency, µM (highest dose often 57.5 µM), inactives show at the highest dose inhibition. 1,100 tested, 47% active; calls by dose curve; note: potency is the fitted concentration of half-maximal effect; nearly all actives have a fitted effect of over 60% in size
# Tb PFK inh-2 = Inhibitors of T. brucei phosphofructokinase: Hit Validation; shares compounds with Tb PFK inh-1; purified T. brucei PFK, ADP-Glo luminescence, 45 min; Potency, µM (top dose mostly 57.5 µM), for inactives: at the highest dose activity change, negative = inhibition, most hits filed as inhibitors; 1,100 tested, 41% active;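 note: potency is the fitted concentration of half-maximal effect; plate controls were full PFK enzyme control for no effect and no enzyme control for full effect; nearly all actives have a fitted effect of over 60% in size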
# An asterisk follows results filed as active; i = inactive; u = inconclusive; x = no result given. This excerpt belongs to a sample that is enriched for hits. Unless noted, calls come from the whole dose curve; as a rule, active = well fitted curve in the direction sought with a large enough effect; inconclusive = small, poorly fitted or top-dose-only effect, or another doubt; inactive = no such curve, though single readings can be large; an effect the other way counts as inactive or inconclusive.
SMILES,Tb PFK inh-1,Pin1 inhibitor,PI4K2A inh,PGK inhibitor,PI5P4Ka inh,TbPFK ATP,Tb PFK inh-2
Cc1ccc(-n2c(N)c(C(=O)N3CCN(C)CC3)sc2=S)cc1,13µM*,-3%,4,-7%,x,3.8µM*,9.5µM*
O=C(CCC(=O)N1CCN(c2cccc(Cl)c2)CC1)c1cccs1,u,-2%,-5,-10%,-20,u,u
C[C@H](CN1CCOCC1)C(C(=O)N1CCCC1)(c1ccccc1)c1ccccc1,x,x,i,x,x,x,x
Cc1cccc(-n2nc(C)c3c2NC(=O)CSC3c2ccccc2Cl)c1 (stereo unspecified),x,8%,-2,x,x,x,x
O=C(NNc1nc2ccccc2s1)Nc1ccc(Cl)c(Cl)c1,u,13%,-6,i,-7,u,-23%
O=C1c2ccccc2C(=O)N1SC1CCCCC1,u,1%,15,i,1,9.5µM*,15µM*
CN(C)S(=O)(=O)c1cc(NC(=O)C[N+]23CCN(CC2)CC3)ccc1Cl,-1%,2%,0,0%,4,x,x
Cc1ccc(OCCn2cccc2/C=C2/C(=O)NC(=O)N(Cc3ccco3)C2=O)cc1,14%,16%,u,-15%,u,x,x
Cc1ccc([N+](=O)[O-])[c]2c1[O][Hg]2,x,x,-25,x,x,x,x
NC(=O)C(CC(=O)O)NC(=O)[C@@H]1CCOc2c(I)cc([N+](=O)[O-])cc2C(=O)N[C@@H](CO)C(=O)N[C@@H](Cc2ccc(O)cc2)C(=O)N1 (stereo partly specified),-3%,u,-3,u,-1,x,x
Cc1cc(C)c2oc(C(=O)Nc3ccc(S(=O)(=O)Nc4nccs4)cc3)cc(=O)c2c1,u,157%,3,3%,-27,-29%,u
CCCCN1CCN(C(=O)COc2cc(=O)n(C)c3ccccc23)CC1,x,x,4,x,x,x,x
CCOC(=O)c1cccc(NC(=O)NCc2ccc3c(c2)CCN3C(=O)c2ccccc2)c1,x,48%,-2,i,x,x,x
CCOP(=O)(Nc1ccc2oc(=O)c3ccccc3c2c1)OCC,u,-3%,151,-2%,237,8%,21%
Cc1noc(NS(=O)(=O)c2ccc(NC(=O)c3cnc4scc(C)n4c3=O)cc2)c1C,u,u,-11,-2%,0,-28%,u
Clc1cccc2c3c([nH]c12)CCNC3,u,8%,0,i,4,u,u
O=C(NN=Cc1ccc(N(CCCl)CCCl)cc1)c1cccnc1,x,u,1,1%,3,x,x
COc1ccccc1/C=C1\SC(=S)N(NS(=O)(=O)c2ccccc2)C1=O,u,0%,-6,3%,-30,-27%,u
COc1ccc(/C=C/C(=O)NC(=S)N2C[C@H]3C[C@H](C2)c2cccc(=O)n2C3)cc1,4%,0%,-3,-4%,6,x,x
COc1ccc(CC(=O)Nc2ccc(C#N)c(Cl)c2)cc1S(=O)(=O)N1CCOCC1,0%,-1%,3,9%,-2,x,x
Clc1ccc(CN2C3=NCCN3c3ccccc32)cc1Cl,6.7µM*,12%,-5,-1%,0,3µM*,6µM*
CCC(=O)C(CC(C)N(C)C)(c1ccccc1)c1ccccc1 (stereo unspecified),x,x,i,x,x,x,x
CCOC(=O)N1CCC(NC(=O)CCC(=O)N2CCOc3ccc(Cl)cc32)CC1,u,0%,1,i,7,u,-21%
